From PubChem BioAssay AID1619 (SRMLSC, 2009)
The campaign covered roughly 220,000 compounds. About 830 (0.38%) were called active.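 The calls were made as follows: active = compound inhibiting the enzyme by more than half at any dose during confirmatory dose-response retesting; inconclusive = strong single-dose inhibitors picked by rank but not retested; inactive = the rest.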 A selection follows. Entries with a potency or affinity are not part of this list.

Target: Leucine aminopeptidase (Plasmodium falciparum (isolate 3D7)) (UniProt Q8IL11)
Assay: P. falciparum M17LAP inhibitors, primary screen, biochemical, fluorogenic H-Leu-NHMec substrate, 1536-well (AID 1619);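 also: plate controls were full reaction with DMSO carrier for no effect and no enzyme background for full effect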
Conditions: recombinant M17LAP, H-Leu-NHMec fluorogenic kinetic assay; at 30 µM; active compounds read high

Sequence of Leucine aminopeptidase (Plasmodium falciparum (isolate 3D7)) (Q8IL11 whole entry, looked up): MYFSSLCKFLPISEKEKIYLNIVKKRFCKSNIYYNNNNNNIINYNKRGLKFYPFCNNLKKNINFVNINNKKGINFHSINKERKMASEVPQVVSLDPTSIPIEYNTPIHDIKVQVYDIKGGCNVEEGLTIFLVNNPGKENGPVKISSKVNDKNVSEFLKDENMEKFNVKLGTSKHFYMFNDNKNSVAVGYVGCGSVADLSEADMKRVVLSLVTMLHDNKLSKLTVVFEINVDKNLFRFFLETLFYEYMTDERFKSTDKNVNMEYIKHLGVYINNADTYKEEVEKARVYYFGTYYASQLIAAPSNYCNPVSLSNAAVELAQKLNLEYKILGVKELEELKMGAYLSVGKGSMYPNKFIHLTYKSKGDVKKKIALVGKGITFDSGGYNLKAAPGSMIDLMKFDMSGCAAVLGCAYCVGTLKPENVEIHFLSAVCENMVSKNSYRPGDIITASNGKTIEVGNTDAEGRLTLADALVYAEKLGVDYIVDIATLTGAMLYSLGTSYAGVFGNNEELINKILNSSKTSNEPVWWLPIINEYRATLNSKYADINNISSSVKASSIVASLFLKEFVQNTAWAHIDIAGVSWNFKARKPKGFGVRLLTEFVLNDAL

inhibition, inactive:
Cc1nn(-c2ccccc2)c(N)c1C(O)(CSc1nccn1C)C(F)(F)F (stereo unspecified) -3.48%
CCC(CC)c1nnc(NC(=O)C2=NNC(=O)CC2)s1 -4.73%
COc1ccc(-c2cc(=O)n(-c3ccc([N+](=O)[O-])cc3)[nH]2)cc1 2.52%
Nn1cnc2sc3c(c2c1=O)CCC3 0.94%
CCC(=O)Nc1ccc2c(c1)C(=O)c1ccccc1C2=O -6.31%
COC(=O)N1[C@H](C)C=C[C@]1(Cc1ccccc1)C(=O)O 2.77%
CCOC(=O)c1ccc(Cl)c(NC(=O)c2ccc(-c3ccccc3)cc2)c1 -7.72%
COc1ccc(N2C(=O)/C(=C/c3ccc([N+](=O)[O-])cc3)C=C2c2ccccc2)cc1 -15.3%
COc1ccccc1Nc1nc(-c2c(C)nc3ncccn23)cs1 11.3%
COc1ccc(C2C(C#N)=C(N)OC3=C2C(=O)CC(C)(C)C3)cc1 (stereo unspecified) 7%
CCN=c1scc(C)n1/N=C/c1ccsc1 12.2%
CN=c1scc(C)n1/N=C/c1ccc(O)c(O)c1O 59%
CCCCN(CC)CCCNC(=O)c1cc2c(=O)n(C)c3ccccc3c2n1C -2.09%
O=C(O)CCN1C(=O)/C(=C\c2ccncc2)SC1=S 12.4%
COc1ccc(C(=O)CCC(=O)O)cc1 2.45%
COc1ccc(/C=C2/SC(=S)N(CCC(=O)O)C2=O)cc1 38.8%
C/C(=C1/SC(=S)N(CCC(=O)O)C1=O)c1ccc(O)cc1 52.2%
C=CCNC(=O)CCCc1ccccc1 11.4%
CC1CCCCN1C(=O)Cn1cnc2c1c(=O)n(C)c(=O)n2C (stereo unspecified) 0.19%
Cc1cc(-c2ccccc2)nc(Oc2cccc(C(F)(F)F)c2)c1S(C)(=O)=O -2.06%
COc1cccc(-n2nc3c(=S)[nH]nc(C)c3c2C)c1 -3.52%
O=C(O)COCC(=O)Nc1cc(C(F)(F)F)cc(C(F)(F)F)c1 -0.47%
COc1ccccc1NS(=O)(=O)c1ccc(NC(=O)c2ccncc2)cc1 -5.68%
Cc1ccccc1-c1cc(=O)c2c(O)cccc2o1 -7.05%
COc1ccc(-c2cc(=O)c3c(O)c(OC)c(O)cc3o2)cc1 -3.88%
COc1ccc(C2=NOC(C(=O)Nc3cc(C)on3)C2)cc1 (stereo unspecified) -16.7%
COc1ccccc1NC(=O)CSC1CC(=O)N(c2ccc3c(c2)OCO3)C1=O (stereo unspecified) 2.14%
COC(=O)c1ccc(N2C(=O)CC(SCC(=O)Nc3ccc(OC)cc3)C2=O)cc1 (stereo unspecified) -6.08%
COC(=O)[C@@]1(Cc2ccccc2)[C@H]2c3cc(C(=O)N4CCCC4)n(CCSCCO)c3C[C@H]2CN1C(=O)c1ccccc1 2.66%
CN(CCC#N)S(=O)(=O)c1ccc2[nH]cc(C(=O)NCCc3ccccc3)c(=O)c2c1 -16%
Cc1cc(Cl)ccc1C(=O)C1CCCN(C(=O)CCn2cnnn2)C1 (stereo unspecified) 5.92%
CCOc1ccccc1C1C(C#N)=C(N)Oc2n[nH]c(CC)c21 (stereo unspecified) 29.4%
CCCc1[nH]nc2c1C(c1ccccc1OCC)C(C#N)=C(N)O2 (stereo unspecified) 8.34%
CCOC(=O)N1CCC(N2C(=O)c3ccccc3C2Nc2ccc3c(c2)OCCO3)CC1 (stereo unspecified) -7.29%
CCn1c(-c2cc(-c3ccc(C)cc3)nc3ccccc23)n[nH]c1=S -3.9%
CCCCS(=O)(=O)N1CN(S(=O)(=O)CCCC)C2NC(=O)NC21 (stereo unspecified) 0.79%
CCCCc1cc(=O)oc2c(C)c(OCc3nn[nH]n3)ccc12 6.82%
CCCc1cc(=O)oc2c(C)c(OCc3nn[nH]n3)ccc12 -5.76%
O=C(NC1CCCCC1)c1ccccc1NC(=S)NC(=O)C1CC1 5.81%
S=C(Nc1ccccc1)Nc1ccccc1-n1cccc1 -5.63%
N#Cc1c(NC(=O)CSc2nc(N)cc(=O)[nH]2)sc2c1CCCCCC2 4.49%
N#Cc1c(NC(=O)CSC2=NCCS2)sc2c1CCCC2 19.2%
Cn1cnnc1SCC(=O)Nc1sc2c(c1C#N)CCCCC2 11.7%
Cc1ccnc(SCC(=O)Nc2sc3c(c2C#N)CCCC3)n1 2.01%
Cc1csc(SCC(=O)Nc2sccc2C#N)n1 0.5%
Cn1cnnc1SCC(=O)Nc1sccc1C#N -7.3%
Cc1nnc(SCC(=O)Nc2sc3c(c2C#N)CCCC3)[nH]c1=O 52.5%
N#Cc1c(NC(=O)CSc2ncn(-c3ccccc3)n2)sc2c1CCCC2 9.47%
O=C1CC(C(=O)NCc2ccccc2)C2(CCCC2)O1 (stereo unspecified) -0.86%
COc1ccc(C2C(C(=O)N3CCCCC3)c3ccccc3C(=O)N2C)cc1 (stereo unspecified) -0.86%
CCOC(=O)c1sc(NC(=O)CSc2nc(C)cc(C)c2C#N)c(C#N)c1C -17.4%
CCOC(=O)c1sc(NC(=O)CSc2nc(C)cc(C)n2)c(C#N)c1C -1.79%
Cc1ccc(OCC(=O)OC2CCS(=O)(=O)C2)cc1 (stereo unspecified) 1.23%
CN(C)c1ccc2c(=O)[nH][nH]c(=O)c2c1 5.67%
CN1C(=O)c2ccc(N3CCCC3)cc2C1=O 22.5%
O=C(Nc1ccc(Br)cc1Cl)NC1CC1 -4.66%
CC(CCc1ccccc1)NC(=O)c1cccs1 (stereo unspecified) -2.09%
Cc1ccc2c(CC(=O)N3CCN(S(=O)(=O)c4ccc5c(c4)OCCO5)CC3)coc2c1 -3.86%
Cc1ccccc1/C=N/NC(=O)Cn1nnc(N)n1 -9.27%
COc1ccc2sc(N(CCN(C)C)C(=O)/C=C/c3cccs3)nc2c1 1.07%
CC1=NN(C(=O)CSCc2ccccc2)C(O)(c2ccc(F)cc2)C1 (stereo unspecified) 6.76%
CCOC(=O)c1c(NC(=O)C2CCCCC2C(=O)O)sc2c1CCCCC2 (stereo unspecified) 33.7%
COC(=O)c1c(NC(=O)C2C3CCC(C3)C2C(=O)O)sc2c1CCCCC2 (stereo unspecified) 56.4%
COC(=O)c1c(NC(=O)C2CC2)sc2c1CCCC2 -6.73%
CCOC(=O)c1c(NC(=O)C2C3CCC(O3)C2C(=O)O)sc2c1CCCC2 (stereo unspecified) 14.3%
COc1ccc(NC(=S)N(CCN2CCOCC2)Cc2cc3cc4c(cc3[nH]c2=O)OCCO4)cc1 10.8%
Cc1nnc(SCC(=O)NC(=O)NCc2ccco2)s1 -1.14%
Cc1ccccc1Nc1nnc(SCC(=O)NCc2ccco2)s1 45.1%
CCOc1ccc(S(=O)(=O)c2c(C(=O)c3ccccc3)cnc3cc4c(cc23)OCCO4)cc1 1.82%
O=C(CCS(=O)(=O)Cc1ccccc1F)N1CCc2ccccc2C1 6.01%
COc1ccccc1N1CCN(c2ccc(N3C(=O)CCC3=O)cc2[N+](=O)[O-])CC1 -4.52%
COc1ccc(OCC#CCN2CC(C)OC(C)C2)cc1 (stereo unspecified) -3.27%
CC(C)(C)c1ccc2c(c1)OC(C(=O)N/N=C\c1ccc(-c3cccc(C(=O)O)c3)o1)CO2 (stereo unspecified) 7.12%
O=C(N/N=C\c1ccc(-c2ccc([N+](=O)[O-])cc2)o1)C1COc2ccccc2O1 (stereo unspecified) 1.94%
O=C(N/N=C/c1ccc(-c2ccc([N+](=O)[O-])cc2)o1)c1cccnc1 4.87%
Nc1nonc1C(=O)N/N=C/c1ccc(-c2cccc(C(=O)O)c2)o1 30.2%
CCOP(C)(=O)C1(C(=O)OCc2ccccc2)CC1 (stereo unspecified) -6.01%
COc1cccc(CNc2ccc([N+](=O)[O-])cc2C)c1 6.82%
CC(C)CN1C(=O)/C(=C/c2cccs2)NC1=S 35.9%
O=C1/C(=C/c2ccc(N3CCCC3)cc2)NC(=S)N1C1CC1 -10.7%
O=C(CC1C(=O)NCCN1C(=O)c1ccc(F)cc1)OCc1ccccc1 (stereo unspecified) -6.93%
Cc1ccc(CNC(=O)CN2CCCC(C)C2)cc1 (stereo unspecified) 8.72%
COc1cc(-c2[nH]nc3c2C(c2ccoc2)C(C#N)=C(N)O3)cc(OC)c1OC (stereo unspecified) 24%
Cc1[nH]nc2c1C(c1ccoc1)C(C#N)=C(N)O2 (stereo unspecified) 21.9%
COc1cccc(-c2[nH]nc3c2C(c2ccsc2)C(C#N)=C(N)O3)c1 (stereo unspecified) 35.3%
COc1ccc(-c2[nH]nc3c2C(c2ccoc2)C(C#N)=C(N)O3)cc1 (stereo unspecified) 27.9%
O=C(Nc1nnc(-c2ccccn2)o1)c1ccc(Br)cc1 8.43%
COCC(C)NC(=O)c1cc2cccc([N+](=O)[O-])c2[nH]1 (stereo unspecified) 11.6%
NC(=O)N[C@@H](Cc1c[nH]c2ccccc12)C(=O)OCC(=O)N1CCCCC1 -0.49%
O=C(O/N=C(\c1ccccc1)c1ccncc1)c1ccccc1Cl 3.91%
CC(C)Cn1c2ccccc2c2cc(C(=O)O)ccc21 1.66%
COc1ccc(-c2csc(N)n2)cc1 -1.01%
COc1ccc(-c2nc(N)n[nH]2)cc1 2.51%
Cc1ccc(S(=O)(=O)/N=C(\c2ccccc2)N(C)S(=O)(=O)c2ccc(C)cc2)cc1 -10.3%
Cc1cccc(NC(=O)C2CCN(c3nc(C)cc(C)n3)CC2)c1 35.1%
Cc1cc(C)cc(NC(=O)C2CCCN(c3nc(C)cc(C)n3)C2)c1 (stereo unspecified) -13.6%
